According to the supplement of paper PMC8728848:
The full list was thinned out, with the strongest signals kept by preference.

B1: SAG1 (Toxoplasma gondii), P13664 (protein)
chain: MSVSLHHFIISSGFLTSMFPKAVRRAVTAGVFAAPTLMSFLRCGVMASDPPLVANQVVTCPDKKSTAAVILTPTENHFTLKCPKTALTEPPTLAYSPNRQICPAGTTSSCTSKAVTLSSLIPEAEDSWWTGDSASLDTAGIKLTVPIEKFPVTTQTFVVGCIKGDDAQSCMVTVTVQARASSVVNNVARCSYGADSTLGPVKLSAEGPTTMTLVCGKDGVKVPQDNNQYCSGTTLTGCNEKSFKDILPKLTENPWQGNASSDKGATLTIKKEAFPAESKSVIIGCTGGSPEKHHCTVKLEFAGAAGSAKSAAGTASHVSIFAMVIGLIGSIAACVA
B2: cupB6 (Pseudomonas aeruginosa), Q02SP7 (protein)
chain: MSMRLFPGRVSLRRRPGAQARQALVLGLCCLTGGQAWALNEVALNCSFGNGKGLPWRVVNELTSGTAKGTVLFARPVSLFLSYKPQASQEAHELVLGGNWSGVGYPGPYGTVASDVKGIGYRISVDAQDGVKRVIPVDNQPHALDKRVTSFSGSTTSDYLQELVLTVDPGELPAGDLKVTSVSGSATLNLWAVDRLKGEASIGSVLAVPADNYPTGVCRKPYSLIGPASIAIGGGPPPPPIPKKCKVEVGREINVKLGSVALKNFPRVNDTSTERSFDISLSECAALAKPEIAFRDKYVSAQQADPTILSLKSGGAAGFGIVVKNGLDQQRIRFDGTPYPMRRVGDSADLPLSAAYIRIGAEGELKAGVADGAAEFTFTFP

Legend:
Experiment in all cases: glycan array binding signal (z-score within array); higher = stronger binding
Details in all cases: glycan notation: IUPAC condensed, linker removed
[1] = target: Fuc(a1-2)Gal(b1-3)[Fuc(a1-4)]GlcNAc
How it was run: (§1)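 Columns mapping to the same glycan were averaged after glycan names were converted to IUPAC-condensed notation. The data come from 3228 arrays in the Consortium for Functional Glycomics database, limited to those with an available protein sequence. Binding is reported as a within-array Z-score averaged across arrays of one protein sequence and across linkers.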

[2] = target: Fuc(a1-2)[Gal(a1-3)]Gal(b1-4)GlcNAc(b1-2)Man(a1-3)[Fuc(a1-2)[Gal(a1-3)]Gal(b1-4)GlcNAc(b1-2)Man(a1-6)]Man(b1-4)GlcNAc(b1-4)GlcNAc
How it was run: as §1

[3] = target: Fuc(a1-2)[GalNAc(a1-3)]Gal(b1-3)GlcNAc(b1-2)Man(a1-3)[Fuc(a1-2)[GalNAc(a1-3)]Gal(b1-3)GlcNAc(b1-2)Man(a1-6)]Man(b1-4)GlcNAc(b1-4)GlcNAc
How it was run: as §1

[4] = target: Fuc(a1-3)[Gal(b1-4)]GlcNAc(b1-2)Man(a1-3)[Fuc(a1-3)[Gal(b1-4)]GlcNAc(b1-2)Man(a1-6)]Man(b1-4)GlcNAc(b1-4)GlcNAc
How it was run: as §1

[5] = target: Fuc(a1-3)[Gal(b1-4)]GlcNAc(b1-3)Gal(b1-3)[Fuc(a1-4)]GlcNAc
How it was run: as §1

[6] = target: Gal(a1-3)Gal(b1-3)GlcNAc(b1-2)Man(a1-3)[Gal(a1-3)Gal(b1-3)GlcNAc(b1-2)Man(a1-6)]Man(b1-4)GlcNAc(b1-4)GlcNAc
How it was run: as §1

[7] = target: Gal(b1-3)[GlcNAc(b1-6)]GalNAc
How it was run: as §1

[8] = target: Gal(b1-4)GlcNAc(a1-6)Gal(b1-4)GlcNAc
How it was run: as §1

[9] = target: Gal3S(b1-3)[Fuc(a1-4)]GlcNAc
How it was run: as §1

Gal6S(b1-4)Glc = target: Gal6S(b1-4)Glc
How it was run: as §1

GalNAc(a1-3)Gal = target: GalNAc(a1-3)Gal
How it was run: as §1

[10] = target: GlcNAc(a1-4)Gal(b1-4)GlcNAc(b1-3)Gal(b1-4)GlcNAc(b1-3)Gal(b1-4)GlcNAc
How it was run: as §1

[11] = target: GlcNAc(a1-4)Gal(b1-4)GlcNAc(b1-3)Gal(b1-4)[Fuc(a1-3)]GlcNAc(b1-3)Gal(b1-4)[Fuc(a1-3)]GlcNAc
How it was run: as §1

[12] = target: Man(a1-3)[Man(a1-6)]Man(a1-6)[Man(a1-3)]Man
How it was run: as §1

[13] = target: Neu5Ac(a2-3)Gal(b1-3)GalNAc(b1-4)[Neu5Ac(a2-3)]Gal(b1-4)Glc
How it was run: as §1

[14] = target: Neu5Ac(a2-3)Gal(b1-3)GlcNAc
How it was run: as §1

[15] = target: Neu5Ac(a2-3)Gal(b1-4)GlcNAc(b1-3)Gal(b1-4)GlcNAc(b1-3)Gal(b1-4)GlcNAc
How it was run: as §1

[16] = target: Neu5Ac(a2-3)Gal(b1-4)GlcNAc(b1-3)Gal(b1-4)[Fuc(a1-3)]GlcNAc
How it was run: as §1

[17] = target: Neu5Ac(a2-3)Gal(b1-4)GlcNAc(b1-6)[Neu5Ac(a2-3)Gal(b1-3)]GalNAc
How it was run: as §1

[18] = target: Neu5Ac(a2-3)Gal(b1-4)[Fuc(a1-3)]GlcNAc(b1-3)GalNAc
How it was run: as §1

[19] = target: Neu5Ac(a2-3)Gal(b1-4)[Fuc(a1-3)]GlcNAc6S
How it was run: as §1

[20] = target: Neu5Ac(a2-6)Gal(b1-4)GlcNAc(b1-2)Man(a1-6)[GlcNAc(b1-2)Man(a1-3)]Man(b1-4)GlcNAc(b1-4)GlcNAc
How it was run: as §1

[21] = target: Neu5Ac(a2-6)GlcNAc(b1-4)GlcNAc(b1-4)GlcNAc
How it was run: as §1

[22] = target: Neu5Ac(a2-8)Neu5Ac(a2-8)Neu5Ac(a2-8)Neu5Ac(a2-3)[GalNAc(b1-4)]Gal(b1-4)Glc
How it was run: as §1

[23] = target: Neu5Gc(a2-3)Gal(b1-3)[Fuc(a1-4)]GlcNAc
How it was run: as §1

[24] = target: Neu5Ac(a2-3)GalNAc(b1-4)GlcNAc
How it was run: as §1

[25] = target: Neu5Ac(a2-6)Gal(b1-4)GlcNAc
How it was run: as §1

[26] = target: Neu5Ac(a2-6)Gal(b1-4)GlcNAc(b1-2)Man(a1-3)Man(b1-4)GlcNAc(b1-4)GlcNAc
How it was run: as §1

[27] = target: Neu5Ac(a2-6)Gal(b1-4)GlcNAc(b1-2)Man(a1-3)[Man(a1-6)]Man(b1-4)GlcNAc(b1-4)GlcNAc
How it was run: as §1

[28] = target: Neu5Ac(a2-6)Gal(b1-4)GlcNAc(b1-2)Man(a1-6)[Man(a1-3)]Man(b1-4)GlcNAc(b1-4)GlcNAc
How it was run: as §1

Neu5Ac(a2-8)Neu5Ac = target: Neu5Ac(a2-8)Neu5Ac
How it was run: as §1

[29] = target: Neu5Ac(a2-8)Neu5Ac(a2-8)Neu5Ac(a2-3)[GalNAc(b1-4)]Gal(b1-4)Glc
How it was run: as §1

Binder	glycan array binding signal (z-score) [1]	glycan array binding signal (z-score) [2]	glycan array binding signal (z-score) [3]	glycan array binding signal (z-score) [4]	glycan array binding signal (z-score) [5]	glycan array binding signal (z-score) [6]	glycan array binding signal (z-score) [7]	glycan array binding signal (z-score) [8]	glycan array binding signal (z-score) [9]	glycan array binding signal (z-score) (Gal6S(b1-4)Glc)	glycan array binding signal (z-score) (GalNAc(a1-3)Gal)	glycan array binding signal (z-score) [10]	glycan array binding signal (z-score) [11]	glycan array binding signal (z-score) [12]	glycan array binding signal (z-score) [13]	glycan array binding signal (z-score) [14]	glycan array binding signal (z-score) [15]	glycan array binding signal (z-score) [16]	glycan array binding signal (z-score) [17]	glycan array binding signal (z-score) [18]	glycan array binding signal (z-score) [19]	glycan array binding signal (z-score) [20]	glycan array binding signal (z-score) [21]	glycan array binding signal (z-score) [22]	glycan array binding signal (z-score) [23]	glycan array binding signal (z-score) [24]	glycan array binding signal (z-score) [25]	glycan array binding signal (z-score) [26]	glycan array binding signal (z-score) [27]	glycan array binding signal (z-score) [28]	glycan array binding signal (z-score) (Neu5Ac(a2-8)Neu5Ac)	glycan array binding signal (z-score) [29]
B1	0.139	0.615	-0.505	1.86	-0.232	1.47	-0.229	-0.386	7.52	-0.579	-0.761	0.265	2.24	-0.442	0.728	0	-0.703	1.71	1.61	3.63	-0.651	-0.2	-0.384	-0.241	0.031	–	–	–	–	–	–	–
B2	–	–	–	–	–	–	–	–	–	–	–	–	–	–	–	–	–	–	–	–	–	–	–	-0.043	–	-0.177	-0.15	0.058	0.325	0.107	-0.002	-0.074
